Source: PubChem (several laboratories)
A selection: hits, their analogues and other compounds. The true share with any hit is near 3.3%.
NR3A LBD binder: NR3A (human) ligand-binding domain modulation; NR3A LBD differential scanning fluorimetry, Tm shift; 0% = protein alone, 100% = glycine-bound protein; Tm shift relative to glycine control, % at 25 µM; 2.5% of 340,000 active; AID 1259313;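 active = melting temperature shift of at least 10% of the positive control shift, at one fixed dose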
UBC9 SUMO inh: blocks human SUMOylation mediated by UBC9. P63279. HTRF SUMOylation assay, SAE1/SAE2 + UBC9, in vitro. inhibition, % at 35 µM. 0.36% of 290,000 active. AID 2006; in the data active = inhibition above about 50%, passing the limit was not always enough
Target sequence (P63279 whole entry, looked up): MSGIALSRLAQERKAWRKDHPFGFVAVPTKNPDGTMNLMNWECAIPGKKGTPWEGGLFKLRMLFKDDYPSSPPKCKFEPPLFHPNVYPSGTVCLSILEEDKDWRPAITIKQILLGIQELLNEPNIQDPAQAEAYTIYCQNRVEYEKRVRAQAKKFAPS
sPLA2-III inh: Inhibits HGIII-sPLA2 liposome hydrolysis, primary screen. inhibition, % at 12.2 µM. QFRET BODIPY PC-A2 liposome hydrolysis, fluorescence. AID 743126. 0.56% of 370,000 active;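 active = inhibition above mean plus 3 SD of compounds lying within the high and low control bounds, cut at about 19% in these data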
Target sequence (Q9NZ20 whole entry, looked up): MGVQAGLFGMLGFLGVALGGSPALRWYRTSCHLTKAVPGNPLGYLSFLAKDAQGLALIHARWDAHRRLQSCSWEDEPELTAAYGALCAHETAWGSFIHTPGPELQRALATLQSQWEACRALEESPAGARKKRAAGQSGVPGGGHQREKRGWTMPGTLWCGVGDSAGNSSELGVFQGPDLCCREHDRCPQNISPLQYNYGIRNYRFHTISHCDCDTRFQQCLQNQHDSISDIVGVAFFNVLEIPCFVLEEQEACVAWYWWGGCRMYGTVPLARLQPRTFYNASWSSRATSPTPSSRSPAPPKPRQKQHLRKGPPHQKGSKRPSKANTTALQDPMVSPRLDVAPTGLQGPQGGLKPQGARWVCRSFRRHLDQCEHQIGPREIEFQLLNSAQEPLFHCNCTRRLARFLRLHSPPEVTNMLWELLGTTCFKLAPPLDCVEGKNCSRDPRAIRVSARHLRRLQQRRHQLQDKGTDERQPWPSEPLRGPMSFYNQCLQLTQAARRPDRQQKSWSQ
UBC13 inh: human UBC13 polyubiquitination inhibition; 0.47% of 330,000 active; inhibition, % at 20 µM; UBC13 polyubiquitin chain formation, TR-FRET; P61088; in the data active = inhibition above about 45%, passing the limit was not always enough
Each line names hits and unclear results; the compound was inactive in the other large screens.

Cc1nnc(NC(=O)c2ccc(F)c(S(=O)(=O)N3CCCCC3)c2)s1	NR3A LBD binder 16
CCOc1ccc(Br)cc1S(=O)(=O)Nc1ccc(NC(=O)c2ccccc2C)cc1	none
Cc1cc(NC(=O)c2ccc3[nH]c(C)c(C)c3c2)ccn1	NR3A LBD binder 12
CCN(c1ccccc1)S(=O)(=O)c1ccc(Cl)c(NC(=O)COC(=O)c2ccc(O)cc2)c1	NR3A LBD binder 16
COc1ccccc1Oc1coc2c(CN(C)C)c(O)ccc2c1=O	none
CCCCC(CCC(=O)O)(C(=O)OCC)c1csc(Nc2ccc(C)cc2)n1 (configuration not stated)	none
COC(=O)c1ccc(Nc2cc(C)nc(-c3ccccc3O)n2)cc1	NR3A LBD binder 23, UBC13 inh inconclusive
O=C(c1cccn2c(=O)c3cc(Cl)ccc3nc12)N1CCOCC1	UBC9 SUMO inh 52
COCCCNC(=O)c1ccccc1SC	NR3A LBD binder 13
Cc1ccc([N+](=O)[O-])cc1N(CC(=O)Nc1ccc(S(=O)(=O)Nc2cccc(C(F)(F)F)c2)cc1)S(C)(=O)=O	NR3A LBD binder 12
Cc1ccc2nc(-c3ccc(NC(=O)C(C)Sc4nncs4)cc3)sc2c1 (configuration not stated)	NR3A LBD binder 14 (no result: UBC9 SUMO inh)
C=CCN1C(=O)[C@H](CC(=O)NCc2ccc(C)o2)[C@@]2(C(=O)OCC)CCCC=C12	none (no result: NR3A LBD binder, UBC9 SUMO inh, UBC13 inh)
CCOC(=O)c1cnn(CCOC(=O)c2ccc(OC)cc2)c1NC(=O)c1ccc(OC)cc1	NR3A LBD binder 16.4
Cc1ccc2nc(-c3ccc(NC(=S)NC(=O)CC(C)C)cc3)sc2c1	none
Cc1ccc(Oc2ccc(C(=O)NC3CCSC3=O)cn2)cc1 (configuration not stated)	NR3A LBD binder 11
CCOc1ccc(-c2[nH]ncc2-c2ccc(Cl)cc2)c(O)c1	NR3A LBD binder 22
Cc1cc(C)c2nc(NCc3ccccc3O)sc2c1	NR3A LBD binder 27
O=C(Cc1ccccc1)NC1CCCCN(Cc2cccc(Cl)c2)C1=O (configuration not stated)	none (no result: NR3A LBD binder, UBC9 SUMO inh, UBC13 inh)
COc1ccc(Nc2nnc(SC(C(=O)Nc3cc(C)ccc3C)c3ccccc3)s2)cc1 (configuration not stated)	NR3A LBD binder 17.3
Cc1cc(N/N=C/c2c[nH]c3ccccc23)c2ccccc2n1	none
COc1cc2c(cc1OC)-c1cc(Nc3ccc(F)cc3)nc(=O)n1CC2	NR3A LBD binder 10
COC(=O)C1CN(Cc2cn(Cc3ccc(Cl)cc3)nn2)CCS(=O)(=O)N1Cc1ccc(OC)cc1 (configuration not stated)	none (no result: NR3A LBD binder, UBC9 SUMO inh, UBC13 inh)
CCOc1ccc(N(CC(=O)Nc2c(C)n(C)n(-c3ccccc3)c2=O)S(=O)(=O)c2ccc(C(C)(C)C)cc2)cc1	none (no result: NR3A LBD binder, UBC9 SUMO inh, UBC13 inh)
O=C(Nc1ccc(F)cc1)OCc1cn(Cc2cc(F)cc(F)c2)nn1	none (no result: NR3A LBD binder, UBC9 SUMO inh, UBC13 inh)
COc1cc(/C=C/c2nc(-c3ccccc3O)n[nH]2)cc(OC)c1OC	none
COC(=O)[C@H]1C[C@@]2(N3CCCC3)c3ccccc3N(C(=O)OC(C)(C)C)[C@H]2N1C(=O)OC(C)(C)C	none (no result: NR3A LBD binder, UBC9 SUMO inh, UBC13 inh)
CC(C)=CCc1c(O)ccc(C(=O)Cc2ccccc2)c1O	NR3A LBD binder 18
CC(C)Oc1ccc(Br)cc1C(=O)N/N=C/c1c[nH]c2ccccc12	NR3A LBD binder 10.8
Cc1ccccc1NC(=O)COC(=O)c1ccc(CSc2ccc(Cl)cc2)cc1	NR3A LBD binder 11.9
Cc1ccc(C(=O)O)cc1NC(=O)c1cccs1	none
COC(=O)[C@]12C[C@H](CC(=O)N3CCN(C(=O)c4ccco4)CC3)C(=O)N(CCC3=CCCCC3)C1=C[C@H](C1CCCC1)O[C@@H]2C	none (no result: NR3A LBD binder, UBC9 SUMO inh, UBC13 inh)
C[C@@H]1OCN(C)[C@H]2C[C@H]3c4[nH]c5cccc(-c6ccccc6)c5c4CCN3C[C@@H]12	none (no result: NR3A LBD binder, UBC9 SUMO inh, UBC13 inh)
COc1ccc(-n2ncc3c(NCC(C)C)ncnc32)cc1	NR3A LBD binder 17
Cc1ccc(C(=O)O)cc1NC(=O)C1=CSCCO1	NR3A LBD binder 20.9
Cc1ccc(N=c2ssnc2Cl)cc1	NR3A LBD binder 21.9
COCCCNC(=O)C[C@H]1C[C@@]2(C(=O)OC)C(=C[C@H](C(C)C)O[C@@H]2C2CC2)N(Cc2ccc3c(c2)OCO3)C1=O	none (no result: NR3A LBD binder, UBC9 SUMO inh, UBC13 inh)
CCOC(=O)C1=C(c2ccccc2)N=c2s/c(=C\c3cccc(O)c3)c(=O)n2C1c1cccs1 (configuration not stated)	NR3A LBD binder 14.1
NC(=S)N/N=C/c1ccccc1O	none
COCCCNC(=O)c1ccc(Cn2c(=O)c3ccccc3n(Cc3ccc(Br)cc3)c2=O)cc1	none (no result: NR3A LBD binder, UBC9 SUMO inh, UBC13 inh)
COC(=O)[C@]12C[C@H](CC(=O)NCC3CCCCC3)C(=O)N(CCc3ccc(OC)c(OC)c3)C1=C[C@H](COCc1ccccc1)O[C@@H]2C	none (no result: NR3A LBD binder, UBC9 SUMO inh, UBC13 inh)
Cc1oc(C(=O)Nc2ccc(O)cc2)cc1COc1ccccc1	NR3A LBD binder 16.0
Cc1[nH]c2ccccc2c1SCC(=O)NNC(=O)Nc1ccc(OC(F)(F)F)cc1	NR3A LBD binder 12
Cc1[nH]n(C(N)=S)c(=O)c1N=Nc1ccccc1C(F)(F)F	NR3A LBD binder 10.5
CN(CCc1ccccn1)C(=O)c1ccc2c(c1)ncn2C1CCCCC1	none (no result: NR3A LBD binder, UBC9 SUMO inh, UBC13 inh)
Oc1ccc(-c2cccc(-c3ccc(O)cc3)n2)cc1	NR3A LBD binder 14
C=CCN1C(=O)[C@H](CC(=O)N2CCC(c3ccccc3)CC2)[C@@]2(C(=O)OCC)CCCC=C12	none (no result: NR3A LBD binder, UBC9 SUMO inh, UBC13 inh)
C/C(=N/Nc1ccc([N+](=O)[O-])cc1)c1c[nH]c2ccccc12	NR3A LBD binder 29
CC(=O)c1ccc(NC(=O)CCCN2C(=O)/C(=C/C(C)=C/c3ccccc3)SC2=S)cc1	none
CC(=O)Nc1ccc(S(=O)(=O)Nc2nc3ccccc3nc2N2CCc3ccccc3C2)cc1	NR3A LBD binder 16
CCC(C)Nc1nc(Cl)nc(NCCOc2ccccc2)n1 (configuration not stated)	NR3A LBD binder 13
CCOc1cc(NC(=O)C2CC2)c(OCC)cc1NC(=O)c1cc(OC)c(OC)c(OC)c1	none
COc1ccc(Oc2ccc(N/C=C3/CCCC3=O)cc2)cc1	NR3A LBD binder 17
O=C(c1cc(C(=O)NCCc2ccccc2)c(=O)n(CCc2ccccc2)c1)c1cc(Cl)ccc1O	NR3A LBD binder 13.2
O=C(OCC#CCSc1nnc(-c2cccc3ccccc23)o1)c1ccc(F)c(F)c1	none (no result: NR3A LBD binder, UBC9 SUMO inh, UBC13 inh)
N=c1c2c(-c3ccccc3)c(-c3ccccc3)n(CCc3ccccc3)c2ncn1C1CCC(O)CC1 (configuration not stated)	none (no result: NR3A LBD binder, UBC9 SUMO inh, UBC13 inh)
CC(=C/c1ccccc1)/C=N/NC(=O)c1ccc2nc[nH]c2c1	none
COc1cc(/C=N/N=C(/N)c2nonc2N)cc(Br)c1OCc1cccc(C)c1	none
O=C(OC12CCCN(C1)/C(=C/c1ccccc1)C2)c1ccc(F)cc1 (configuration not stated)	none (no result: NR3A LBD binder, UBC9 SUMO inh, UBC13 inh)
CCOC(=O)C1=NN(C(C)=O)C2(CC(=O)N(c3cc(C)cc(C)c3)C2=O)C1 (configuration not stated)	NR3A LBD binder 13
O=C(Nc1cccc(O)c1)c1cc(-c2ccccc2Cl)on1	NR3A LBD binder 29.9
CC1(C)CC(=O)C(Sc2ccccc2)=C(O)C1	none
COC(=O)[C@]12C[C@H](CC(=O)N3CCN(C(=O)c4ccco4)CC3)C(=O)N(Cc3ccc(Cl)cc3Cl)C1=C[C@H](COCc1ccccc1)O[C@@H]2C	none (no result: NR3A LBD binder, UBC9 SUMO inh, UBC13 inh)
COC(=O)/C=C1/SC(=Nc2ccc(Cl)c(Cl)c2)NC1=O	NR3A LBD binder 17.7
CCOC(=O)c1c(C)n(C)c2cc(Br)c(OC)cc12	NR3A LBD binder 11
O=C(Cn1c(O)c(/C=C2\C=Nc3ccccc32)sc1=O)N1CCOCC1	none
C[C@@H]1COc2cccc(F)c2S(=O)(=O)N1C	none (no result: NR3A LBD binder, UBC9 SUMO inh, UBC13 inh)
COC(=O)CC1CCc2cc(C)cc(C(=O)CC(C)C)c2O1 (configuration not stated)	none (no result: NR3A LBD binder, UBC9 SUMO inh, UBC13 inh)
CN1C(=O)c2cc(NC(=O)c3ccccc3)ccc2OC[C@H]2O[C@@H](CC(=O)NCC3CC3)CC[C@@H]21	none (no result: NR3A LBD binder, UBC9 SUMO inh, UBC13 inh)
